Assay in all cases: NCI-60 one-dose screen, 48 h (100 = growth as untreated, 0 = no growth, -100 = all killed)
One test concerns SK-MEL-2 melanoma. As to conditions: 10 µM unless noted.
The next test relates to EKVX NSCLC. The following applies: 10 µM unless noted.
For the next test, the system named is SN12C renal. As to conditions: 10 µM unless noted.
A further test concerns UO-31 renal. As to conditions: 10 µM unless noted.
The test system of the next test is TK-10 renal. The following applies: 10 µM unless noted.
The test system of a further test is ACHN renal. The following applies: 10 µM unless noted.
A further test relates to CAKI-1 renal. As to conditions: 10 µM unless noted.
The next test relates to A498 renal. The following applies: 10 µM unless noted.
The test system of the next test is CCRF-CEM leukemia. As to conditions: 10 µM unless noted.
Another test concerns MOLT-4 leukemia. The following applies: 10 µM unless noted.
The subject of another test is SR leukemia. The following applies: 10 µM unless noted.
The test system of the next test is RPMI-8226 leukemia. The following applies: 10 µM unless noted.
A further test relates to OVCAR-8 ovarian. As to conditions: 10 µM unless noted.
Another test relates to OVCAR-5 ovarian. As to conditions: 10 µM unless noted.
In a further test the test system is OVCAR-4 ovarian. The following applies: 10 µM.
A further test relates to SK-OV-3 ovarian. As to conditions: 10 µM unless noted.
A further test has as its system OVCAR-3 ovarian. The following applies: 10 µM unless noted.
For another test, the system named is HS 578T breast. As to conditions: 10 µM unless noted.
Another test deals with NCI/ADR-RES ovarian. The following applies: 10 µM unless noted.

8 compounds from PubChem BioAssay (NCI) can be followed below.

This is part of a sample that, as a whole, favours compounds with a hit. Of some 83,000 tested, about 20% had one in any assay.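 Testing used 96-well plates and a 48-hour single-concentration exposure. Example: -40 means 40% of the starting cells died.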 Unmarked numbers belong to inactive results. Calls of active or inactive are those of the source. Rule for the calls: active = growth percent below 10; inactive = the rest.

For `Cc1ccc(S(=O)(=O)Oc2ccc([N+](=O)[O-])cc2[N+](=O)[O-])cc1`, the growth in the test with SK-MEL-2 melanoma was 78.8%; with EKVX NSCLC, 101%; in the test with SN12C renal it was 32.7%; in the test with UO-31 renal, 73.6%; in the test on TK-10 renal, 110%; with ACHN renal, 104%. Also, the growth was 82.3% with CAKI-1 renal; 94.3% with A498 renal; 23% in the test on CCRF-CEM leukemia; 54.2% in the test with MOLT-4 leukemia; 56.6% in the test with SR leukemia; 53.2% in the test on RPMI-8226 leukemia. Besides, the growth with OVCAR-8 ovarian was 78.8%; in the test with OVCAR-5 ovarian, 111%; in the test with OVCAR-4 ovarian, 63.6%; with SK-OV-3 ovarian, 119%; in the test on OVCAR-3 ovarian, 107%; in the test on HS 578T breast, 123%. Further, the growth with NCI/ADR-RES ovarian was 85.1%.

Consider `O=C(Oc1ccc(Cl)cc1[N+](=O)[O-])Oc1ccc(Cl)cc1[N+](=O)[O-]`, for which the growth in the test with SK-MEL-2 melanoma was 103%; with EKVX NSCLC it was 108%; in the test on SN12C renal, 107%; in the test with UO-31 renal it was 88.8%; with TK-10 renal, 120%; in the test on ACHN renal, 108%. The growth is 104% with CAKI-1 renal; 154% with A498 renal; 102% in the test with CCRF-CEM leukemia; 97.8% in the test on MOLT-4 leukemia; 82.1% with SR leukemia; 100% in the test on RPMI-8226 leukemia. The growth in the test with OVCAR-8 ovarian is 108%; in the test with OVCAR-5 ovarian, 108%; in the test on OVCAR-4 ovarian it was 119%; in the test with SK-OV-3 ovarian, 120%; in the test on OVCAR-3 ovarian, 119%; in the test on HS 578T breast, 104%. The growth in the test with NCI/ADR-RES ovarian was 119%.

`O=C(O)c1ccccc1C(F)(F)F`: the growth in the test with SK-MEL-2 melanoma was 112%; in the test with EKVX NSCLC, 93.2%; in the test with SN12C renal, 90.9%; in the test on UO-31 renal, 95.3%; in the test with TK-10 renal it was 111%; in the test with ACHN renal it was 92.6%. Moreover, the growth was 87.8% in the test on CAKI-1 renal; 74.5% in the test with A498 renal; 108% with CCRF-CEM leukemia; 97.1% in the test on MOLT-4 leukemia; 92.4% with SR leukemia; 59% in the test on RPMI-8226 leukemia. The growth with OVCAR-8 ovarian was 105%; with OVCAR-5 ovarian, 97.2%; in the test with OVCAR-4 ovarian it was 101%; in the test on SK-OV-3 ovarian, 93.1%; with OVCAR-3 ovarian it was 97.9%; in the test with HS 578T breast, 89.7%. Also, in the test on NCI/ADR-RES ovarian, the growth was 80.8%.

As to `O=C(N/N=C/c1ccc([N+](=O)[O-])cc1)c1ccc(Br)o1`, the growth was 33.6% with SK-MEL-2 melanoma; 112% with EKVX NSCLC; 102% in the test on SN12C renal; -17.5% (active) with UO-31 renal; 131% in the test on TK-10 renal; 107% in the test on ACHN renal. Further, the growth was 106% with CAKI-1 renal; 116% in the test on A498 renal; 99.5% in the test on CCRF-CEM leukemia; 123% in the test on MOLT-4 leukemia; 106% with SR leukemia; 72% with RPMI-8226 leukemia. In addition, the growth was 71.8% in the test on OVCAR-8 ovarian; 104% in the test with OVCAR-5 ovarian; 99.8% with OVCAR-4 ovarian; 79.3% with SK-OV-3 ovarian; 121% in the test on OVCAR-3 ovarian; 127% with HS 578T breast. In the test on NCI/ADR-RES ovarian, the growth was 99.6%.

Regarding `CCOC(=O)C(C(C)=O)c1nc2sc3cc(Cl)c(Cl)cc3n2c(=O)c1C#N` (configuration not stated), the growth with SK-MEL-2 melanoma is 108%; in the test on EKVX NSCLC, 86%; in the test with SN12C renal it was 98.8%; in the test with UO-31 renal, 58.4%; in the test with TK-10 renal it was 145%; in the test on ACHN renal, 101%. For the same compound, the growth with CAKI-1 renal was 96.2%; in the test with A498 renal it was 142%; in the test with CCRF-CEM leukemia, 96.7%; in the test with MOLT-4 leukemia it was 89.6%; with SR leukemia, 105%; with RPMI-8226 leukemia it was 98.6%. Further, the growth in the test on OVCAR-8 ovarian is 92.8%; in the test with OVCAR-5 ovarian it was 122%; in the test on OVCAR-4 ovarian, 94.5%; in the test with SK-OV-3 ovarian it was 83.2%; with OVCAR-3 ovarian, 112%; in the test on HS 578T breast, 114%. Also, the growth in the test on NCI/ADR-RES ovarian was 106%.

In the case of `C#CC(OC(=O)N(C)C)(c1ccccc1)c1ccc(F)cc1` (configuration not stated), the growth in the test on SK-MEL-2 melanoma was 102%; with EKVX NSCLC, 116%; in the test with SN12C renal it was 96.7%; in the test with UO-31 renal, 89.3%; in the test on TK-10 renal, 125%; in the test with ACHN renal, 101%. The growth with CAKI-1 renal was 91.8%; in the test on A498 renal it was 105%; with CCRF-CEM leukemia, 116%; in the test on MOLT-4 leukemia, 98%; in the test with SR leukemia, 108%; in the test with RPMI-8226 leukemia, 128%. Further, the growth with OVCAR-8 ovarian was 93.5%; in the test on OVCAR-5 ovarian, 93.4%; in the test with OVCAR-4 ovarian it was 107%; in the test with SK-OV-3 ovarian, 114%; with OVCAR-3 ovarian, 133%; in the test on HS 578T breast, 128%. The growth in the test on NCI/ADR-RES ovarian was 89.3%.

Consider `CCCCOC(=O)c1c(C)[nH]c(/C=C2\N=C(c3ccc[nH]3)C=C2OC)c1C`, for which the growth was -64.6% (active) in the test with SK-MEL-2 melanoma; -8.89% (active) in the test on EKVX NSCLC; 8.83% (active) in the test with SN12C renal; -72.2% (active) in the test on UO-31 renal; 9.12% (active) with TK-10 renal; -40.4% (active) in the test on ACHN renal. The growth in the test on CAKI-1 renal is -29.2% (active); in the test on A498 renal, -13.4% (active); in the test with CCRF-CEM leukemia, 12.6%; in the test on MOLT-4 leukemia it was 8.13% (active); in the test with SR leukemia it was 14.5%; with RPMI-8226 leukemia, -32.1% (active). Also, the growth in the test on OVCAR-8 ovarian is 7.7% (active); in the test with OVCAR-5 ovarian, 11%; in the test with OVCAR-4 ovarian, 3.84% (active); with SK-OV-3 ovarian, 34.7%; in the test on OVCAR-3 ovarian it was -37.6% (active); in the test with HS 578T breast it was -23.2% (active). Besides, the growth in the test with NCI/ADR-RES ovarian is 8.85% (active).

As for `N#Cc1c(Cl)nc(SCC2CO2)nc1-c1ccccc1` (configuration not stated), the growth in the test with SK-MEL-2 melanoma is 70.1%; in the test with EKVX NSCLC, 99.6%; in the test with SN12C renal, 95.9%; in the test on UO-31 renal, 66.1%; in the test on TK-10 renal, 111%; with ACHN renal, 95.5%. For the same compound, the growth with CAKI-1 renal was 87.9%; with A498 renal, 108%; with CCRF-CEM leukemia, 110%; in the test with MOLT-4 leukemia it was 113%; with SR leukemia it was 89.8%; with RPMI-8226 leukemia it was 103%. Besides, the growth in the test on OVCAR-8 ovarian is 51.6%; with OVCAR-5 ovarian it was 101%; with OVCAR-4 ovarian, 103%; in the test with SK-OV-3 ovarian, 70.2%; in the test with OVCAR-3 ovarian, 137%; in the test on HS 578T breast it was 121%. The growth in the test with NCI/ADR-RES ovarian was 108%.
